# Reference: PubChem BioAssay
# Where “and” joins values, the source holds several entries; their conditions need not be identical. Equal entries are not always repeated. Where a structure was tested more than once in an assay, its records may differ in their call. Calls of active or inactive are those of the source. Unless noted, no rule for the calls is given here.
# Columns and labels:
# [1] = polyglutamine-triggered caspase-3 activation inhibitors, cell-based (AID 1583); conditions: polyglutamine-induced caspase-3 activation, cell assay; stronger effect = higher value;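 tested at 10 µM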
# [2] = circadian clock period modulators, cell-based, LOPAC library, luminescence reporter (AID 2774); conditions: circadian reporter cells, at 7 µM, actives lie on both sides;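 also: values are relative to mean of DMSO wells on each plate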
# [3] = Cy5 fluorescence quenching or enhancement artefacts, artefact control for HCV NS3 helicase inhibitor project, biochemical, LOPAC1280 (AID 687037); conditions: Cy5-DNA-NS3h complex fluorescence interference counterscreen
# [4] = stimulators of nuclear beta-catenin in C2C12, primary screen, imaging, WNT3A-conditioned medium, mouse C2C12, NPC library (AID 1117326; in the data active = nuclear beta-catenin stimulation mostly above about 4.2%, no sharp cut-off; inactive = mostly below about 10%); conditions: stronger effect = higher value
# [5] = stimulators of insulin release from INS-1E, primary screen, cell-based, 5 mM glucose, NPC library (AID 1117329;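 active = compound raises insulin release from rat beta cells at 5 mM glucose, no numeric limit stated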); conditions: rat INS-1E insulin secretion, at 10 µM, stronger effect = higher value
# [6] = growth inhibition of GSK3B-pretreated HCT116 cells – cell-based, CellTiter-Glo, 0.2 to 20 µM (AID 1117336;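 active = compounds lowering colon cancer cell viability after pretreatment blocking the GSK3B kinase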); conditions: HCT116 viability after GSK3B inhibitor, at 20 µM, stronger effect = higher value
# [7] = inhibition of endothelial tube formation, primary screen, imaging, VEGF stimulated, CD31 staining, tube area, NPC library (AID 1117340;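 active = compound that reduces growth-factor-driven endothelial tube area in a mixed cell culture, no cutoff stated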); conditions: VEGF-stimulated ADSC/ECFC co-culture, at 10 µM, stronger effect = higher value
# [8] = glucagon-like peptide 1 release enhancers, primary assay, NCI-H716 cell line, NPC library (AID 1117341;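 active = compound raises GLP1 secretion from the human gut endocrine cells, with no numeric limit stated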); conditions: NCI-H716 cells, at 10 µM, stronger effect = higher value
# [9] = HCT116 colon cancer cell growth inhibition, primary screen, CellTiter-Glo luminescence, NPC library (AID 1117342;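 active = compounds that lower survival of HCT116 colon cancer cells in the luminescence readout, no numeric limit stated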); conditions: at 20 µM (top of the series)
# [10] = CellTiter-Glo luminescent readout of SW480 viability loss, NPC library primary (AID 1117343;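 active = compounds that lower viability of the colon cancer cells in the luminescence readout, with no numeric limit stated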); conditions: CellTiter-Glo luminescence; at 20 µM (top of the series)
# [11] = decreased DLD-1 cellular survival, CellTiter-Glo luminescent readout, NPC compound collection, primary HTS (AID 1117346;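 active = compounds that lower survival of DLD-1 colon cancer cells in the luminescence readout, no cutoff given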); conditions: DLD-1 viability, CellTiter-Glo luminescence; at 20 µM (top of the series)
# [12] = target: 6-phosphogluconate dehydrogenase, decarboxylating (Homo sapiens) (UniProt P52209); assay: 6PGD enzyme inhibitors, primary screen, biochemical, human, recombinant enzyme, NADPH absorbance (AID 1159550;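 active = at least 20% inhibition of 6-phosphogluconate dehydrogenase activity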); conditions: recombinant 6PGD, NADPH absorbance 341 nm; at 10 µM; stronger effect = higher value
# Sequence of 6-phosphogluconate dehydrogenase, decarboxylating (Homo sapiens) (P52209 whole entry, looked up): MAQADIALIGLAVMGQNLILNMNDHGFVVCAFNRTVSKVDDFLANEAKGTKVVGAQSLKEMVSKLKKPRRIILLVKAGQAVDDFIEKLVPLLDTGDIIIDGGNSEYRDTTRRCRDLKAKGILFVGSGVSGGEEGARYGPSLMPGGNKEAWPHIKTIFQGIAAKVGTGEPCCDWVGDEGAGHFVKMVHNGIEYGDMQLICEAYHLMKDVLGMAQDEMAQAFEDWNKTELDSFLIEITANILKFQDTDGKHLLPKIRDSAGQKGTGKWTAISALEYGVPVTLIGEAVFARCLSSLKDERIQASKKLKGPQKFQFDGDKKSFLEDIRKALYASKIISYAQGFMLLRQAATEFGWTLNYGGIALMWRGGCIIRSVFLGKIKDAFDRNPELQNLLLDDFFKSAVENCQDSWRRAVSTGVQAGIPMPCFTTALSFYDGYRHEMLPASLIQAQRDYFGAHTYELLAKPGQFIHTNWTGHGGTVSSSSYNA
# [13] = differential killing of epithelial or mesenchymal cells, primary screen, imaging, PC-3E GFP, TEM4-18 mCherry, co-culture (AID 1345086;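 active = compounds killing one labelled cell type while sparing the other, by normalised counts and ratio limits, not self-fluorescent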;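 as to all read-outs here: cells exposed to compound for 72 h before imaging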;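 as to red/green cell ratio (normalised): normalised mesenchymal count divided by normalised epithelial count so high means epithelial killing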); conditions: imaging cell counts, at 1 µM; for red/green cell ratio (normalised): actives lie on both sides
# [14] = tested on: Aerobactin synthetase IucA (Klebsiella pneumoniae hvKP1); assay: Biochemical IucA enzyme inhibition primary screen of the Spectrum library (AID 1346200); conditions: malachite green pyrophosphate, A620, at 8 µM, stronger effect = lower value;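 also: 100% = wells without compound and 0% = wells lacking enzyme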
# [15] = sensitizers of A549 cells to miR-34 induction, primary screen, imaging, A549 dox-inducible miR-34, nuclei and caspase counts (AID 1347080;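 active = compounds whose cell count with miR-34 switched on is under 0.7 times the count with it off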); conditions: A549 miR-34 inducible, Hoechst nuclei count, 48 h
# [16] = target: Mitogen-activated protein kinase 7 (Homo sapiens) (UniProt Q13164); assay: ERK5 transactivation activators in reporter cells, primary screen, cell-based, HTS (AID 1508626;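 active = luciferase signal above three times the same-plate solvent-only control wells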;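 also: luciferase driven by Gal4-ERK5 fusion binding five Gal4 sites before minimal TATA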); conditions: HeLa Gal4-ERK5 transactivation, 18 h, at 5 µM, stronger effect = higher value
# Sequence of Mitogen-activated protein kinase 7 (Homo sapiens) (Q13164 whole entry, looked up, the tested form may be a part): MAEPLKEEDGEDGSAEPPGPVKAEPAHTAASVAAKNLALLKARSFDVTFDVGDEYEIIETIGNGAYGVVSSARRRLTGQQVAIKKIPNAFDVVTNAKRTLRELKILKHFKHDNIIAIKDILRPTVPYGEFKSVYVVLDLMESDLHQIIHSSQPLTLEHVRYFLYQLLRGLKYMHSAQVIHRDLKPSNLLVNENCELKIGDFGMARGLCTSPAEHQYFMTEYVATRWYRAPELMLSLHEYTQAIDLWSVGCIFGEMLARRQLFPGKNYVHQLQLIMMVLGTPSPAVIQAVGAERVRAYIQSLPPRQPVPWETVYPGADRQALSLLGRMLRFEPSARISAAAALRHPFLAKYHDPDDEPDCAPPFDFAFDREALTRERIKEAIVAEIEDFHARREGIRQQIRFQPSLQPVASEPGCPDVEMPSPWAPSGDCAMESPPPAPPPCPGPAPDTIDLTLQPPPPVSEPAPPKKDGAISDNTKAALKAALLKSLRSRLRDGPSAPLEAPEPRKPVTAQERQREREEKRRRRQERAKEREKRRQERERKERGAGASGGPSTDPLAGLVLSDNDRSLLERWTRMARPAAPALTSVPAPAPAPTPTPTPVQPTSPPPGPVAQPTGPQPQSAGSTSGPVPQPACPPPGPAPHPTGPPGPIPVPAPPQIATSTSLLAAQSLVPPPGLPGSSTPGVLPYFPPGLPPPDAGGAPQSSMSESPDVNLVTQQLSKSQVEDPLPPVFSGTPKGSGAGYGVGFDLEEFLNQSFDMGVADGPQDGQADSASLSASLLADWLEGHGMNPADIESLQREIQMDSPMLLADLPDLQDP
# [17] = viability rescue of complex I mutant cybrids, primary screen, cell-based, galactose medium, ATP luminescence (AID 1645843;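 active = z-score of at least 1.8 in each of two replicates, scored against plate mean and spread of sample wells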;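 also: positive z means more ATP and so rescue of galactose-driven cybrid death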); conditions: complex I mutant cybrid cells, 72 h, stronger effect = higher value
# [18] = survival rescue of mitochondrial mutant cells in low glucose, primary screen, MELAS cybrids, Rieske KO mouse fibroblasts, CellTiter-Glo (AID 1508586;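 active = mean z-score across replicates of 1.96 or higher in either the MELAS or the Rieske mutant cell line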;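 also: z relative to plate mean and SD of compound and empty wells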)
# [19] = target: NAD(+) hydrolase SARM1 (Homo sapiens) (UniProt Q6SZW1); assay: SARM1 TIR NADase inhibitors, cell lysate, NAD-Glo luminescence (AID 1508614;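 active = compound whose remaining NAD level is above about 45 nM, limit read from the data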;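 also: higher remaining NAD means stronger inhibition of SARM1 NADase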); conditions: SAM-TIR HEK293T lysate NADase, at 1 µM, stronger effect = higher value
# Sequence of NAD(+) hydrolase SARM1 (Homo sapiens) (Q6SZW1 whole entry, looked up): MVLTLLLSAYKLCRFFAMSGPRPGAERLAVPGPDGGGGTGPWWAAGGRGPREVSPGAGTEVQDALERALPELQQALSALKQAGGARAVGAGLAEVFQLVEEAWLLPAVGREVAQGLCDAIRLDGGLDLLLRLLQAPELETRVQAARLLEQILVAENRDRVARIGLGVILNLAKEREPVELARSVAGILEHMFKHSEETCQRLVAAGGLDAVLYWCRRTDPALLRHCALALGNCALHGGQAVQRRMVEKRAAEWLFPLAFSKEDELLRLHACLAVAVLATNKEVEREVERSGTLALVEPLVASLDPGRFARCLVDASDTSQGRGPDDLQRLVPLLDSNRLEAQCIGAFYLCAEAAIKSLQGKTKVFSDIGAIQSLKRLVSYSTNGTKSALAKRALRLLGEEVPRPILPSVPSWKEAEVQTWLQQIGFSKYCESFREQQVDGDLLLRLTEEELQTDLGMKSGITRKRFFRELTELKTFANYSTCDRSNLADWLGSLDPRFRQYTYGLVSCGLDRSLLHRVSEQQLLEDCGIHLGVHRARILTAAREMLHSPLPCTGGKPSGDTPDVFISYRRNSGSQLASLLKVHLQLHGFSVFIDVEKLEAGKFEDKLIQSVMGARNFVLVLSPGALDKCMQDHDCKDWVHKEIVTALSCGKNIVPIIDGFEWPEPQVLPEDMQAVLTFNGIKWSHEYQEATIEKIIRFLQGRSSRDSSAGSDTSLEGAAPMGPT
# [20] = liver-stage malaria parasite growth inhibition, primary screen, cell-based, HepG2, luciferase luminescence, HepG2 viability (AID 624349; in the data active = parasite load remaining mostly below about 12%, no sharp cut-off; inactive = mostly above about 10%;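 also: 100% = mean of DMSO negative control wells on the same plate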); conditions: P. berghei liver stage in HepG2, luciferase luminescence, concentration not given here; parasite load remaining: stronger effect = lower value; viability: measured here: HepG2 viability without parasites
# [21] = measured here: epithelial PC-3E GFP cell survival
# [22] = measured here: mesenchymal TEM4-18 mCherry cell survival
# [23] = measured here: relative caspase fold change +Dox/-Dox
# [24] = measured here: total cells with miR-34 induction, stronger effect = lower value
# [25] = measured here: total cells without miR-34 induction
# [26] = MELAS cybrid survival, CellTiter-Glo 48 h, stronger effect = higher value
# [27] = Rieske KO mouse fibroblast survival, CellTiter-Glo 72 h
smiles,measurement,setting,value
C=C(C)[C@H]1Cc2c(ccc3c2O[C@@H]2COc4cc(OC)c(OC)cc4[C@@H]2C3=O)O1,inhibition,[1],5.88%
same,period change,[2],-1.31 h (inactive)
same,fluorescence ratio (interference),[3],1 (inactive)
same,nuclear beta-catenin stimulation,[4]; at 10 µM,92.8% (active)
same,nuclear beta-catenin stimulation,"[4]; stimulation, at 2 µM",43.8%
same,insulin secretion stimulation,[5],-0.1% (inactive)
same,viability decrease,[6],4.4% (inactive)
same,tube area decrease,[7],107% (active)
same,GLP1 secretion stimulation,[8],2.2% (inactive)
same,inhibition of viability,[9],60.6% (active)
same,viability decrease (inhibition),[10],88.3% (active)
same,viability decrease (inhibition),[11],83.4% (active)
same,inhibition,[12],10.4% (inactive)
same,red/green cell ratio (normalised),[13],1.19 (inactive)
same,normalised cell number,[13]; [21],0.27
same,normalised cell number,[13]; [22],0.32
same,activity remaining,[14],92.3% (inactive)
same,fold change,[15]; stronger effect = lower value,1.11 (inactive)
same,fold change,[15]; [23],0.665
same,cell count,[15]; [24],1680
same,cell count,[15]; [25],1510
same,luciferase signal,[16],52 AU (inactive)
same,z-score,[17],-1.29 (inactive)
CC(C)N(CCC(C(N)=O)(c1ccccc1)c1ccccn1)C(C)C (centres undefined),inhibition,[1],-16.9%
same,period change,[2],0.265 hour (inactive) and -0.11 hour (inactive)
same,fluorescence ratio (interference),[3],1 (inactive)
same,nuclear beta-catenin stimulation,[4]; at 10 µM,0.5% (inactive)
same,nuclear beta-catenin stimulation,"[4]; stimulation, at 2 µM",1.2%
same,insulin secretion stimulation,[5],0.8% (inactive)
same,viability decrease,[6],-17.4% (inactive)
same,tube area decrease,[7],15.3% (inactive)
same,GLP1 secretion stimulation,[8],-2.8% (inactive)
same,inhibition of viability,[9],-3.87% (inactive)
same,viability decrease (inhibition),[10],18.8% (inactive)
same,viability decrease (inhibition),[11],-13.7% (inactive)
same,inhibition,[12],5.28% (inactive)
same,red/green cell ratio (normalised),[13],1.1 (inactive)
same,normalised cell number,[13]; [21],1.22
same,normalised cell number,[13]; [22],1.34
same,activity remaining,[14],102% (inactive)
same,z-score,[18]; [26],-0.238 (inactive) and 0.483 (inactive)
same,z-score,[18]; [27],-0.211 and 0.374
same,remaining NAD,[19],10 nM (inactive)
same,luciferase signal,[16],32 AU (inactive)
same,z-score,[17],0.14 (inactive) and 0.36 (inactive) and 1.19 (inactive)
Clc1ccc(CO/N=C(\Cn2ccnc2)c2ccc(Cl)cc2Cl)c(Cl)c1,parasite load remaining,[20],88.3% (inactive) and 30.5% (inactive) and 1.97% (inactive)
same,viability,[20],76.2% and 91.5% and 53%
same,nuclear beta-catenin stimulation,[4]; at 10 µM,27.8% (inactive)
same,nuclear beta-catenin stimulation,"[4]; stimulation, at 2 µM",3.3%
same,insulin secretion stimulation,[5],-0.7% (inactive)
same,viability decrease,[6],101% (active)
same,tube area decrease,[7],109% (active)
same,GLP1 secretion stimulation,[8],25.7% (active)
same,inhibition of viability,[9],101% (active)
same,viability decrease (inhibition),[10],141% (active)
same,viability decrease (inhibition),[11],103% (active)
same,inhibition,[12],-14.7% (inactive)
same,red/green cell ratio (normalised),"[13]; counts scaled to control wells, 1 = unselective",1.02 (inactive)
same,normalised cell number,[13]; [21],1.03
same,normalised cell number,[13]; [22],1.05
same,activity remaining,[14],128% (inactive)
same,fold change,[15]; stronger effect = lower value,0.851 (inactive)
same,fold change,"[15]; stronger effect = lower value, cell number ratio, induced over uninduced",1.12 (inactive)
same,fold change,[15]; [23],1.03 and 1.16
same,cell count,[15]; [24],7740 and 6080
same,cell count,[15]; [25],6900 and 7140
same,z-score,[18]; [26],-0.195 (inactive) and 0.269 (inactive)
same,z-score,[18]; [27],0.707 and 1.28
same,remaining NAD,[19],10 nM (inactive)
same,luciferase signal,[16],52 AU (inactive)
same,z-score,[17],-2.53 (inactive)
COc1ccc(OC)c(C(O)C(C)N)c1 (centres undefined),period change,[2],0.08 h (inactive)
same,fluorescence ratio (interference),[3],1 (inactive)
same,nuclear beta-catenin stimulation,[4]; at 10 µM,-1.8% (inactive)
same,nuclear beta-catenin stimulation,"[4]; stimulation, at 2 µM",-1.1%
same,insulin secretion stimulation,[5],-0.1% (inactive)
same,viability decrease,[6],4% (inactive)
same,tube area decrease,[7],-6.6% (inactive)
same,GLP1 secretion stimulation,[8],-3.9% (inactive)
same,inhibition of viability,[9],-3% (inactive)
same,viability decrease (inhibition),[10],-2.5% (inactive)
same,viability decrease (inhibition),[11],-4.2% (inactive)
same,inhibition,[12],11.8% (inactive)
same,red/green cell ratio (normalised),[13],0.84 (inactive)
same,normalised cell number,[13]; [21],1.33
same,normalised cell number,[13]; [22],1.11
same,activity remaining,[14],103% (inactive)
same,fold change,[15]; stronger effect = lower value,1.09 (inactive) and 0.79 (inactive) and 0.922 (inactive)
same,fold change,[15]; [23],1.23 and 1.51 and 0.904
same,cell count,[15]; [24],11000 and 8690 and 11600
same,cell count,[15]; [25],10000 and 11000 and 12600
same,z-score,[18]; [26],0.379 (inactive)
same,z-score,[18]; [27],0.108
same,remaining NAD,[19],10 nM (inactive)
same,luciferase signal,[16],104 AU (inactive)
same,z-score,[17],0.13 (inactive)
Cc1ncc(CNC(=O)N(CCCl)N=O)c(N)n1,period change,[2],-0.065 h (inactive)
same,parasite load remaining,[20],130% (inactive)
same,viability,[20],90.7%
same,fluorescence ratio (interference),[3],1 (inactive)
same,nuclear beta-catenin stimulation,[4]; at 10 µM,3% (inactive)
same,nuclear beta-catenin stimulation,"[4]; stimulation, at 2 µM",-0.9%
same,insulin secretion stimulation,[5],0.3% (inactive)
same,viability decrease,[6],-0.8% (inactive)
same,tube area decrease,[7],28.9% (inactive)
same,GLP1 secretion stimulation,[8],-6% (inactive)
same,inhibition of viability,[9],-0.1% (inactive)
same,viability decrease (inhibition),[10],10.9% (inactive)
same,viability decrease (inhibition),[11],1.8% (inactive)
same,inhibition,[12],2.15% (inactive)
same,red/green cell ratio (normalised),[13],0.95 (inactive)
same,normalised cell number,[13]; [21],0.91
same,normalised cell number,[13]; [22],0.86
same,activity remaining,[14],107% (inactive)
same,fold change,[15]; stronger effect = lower value,0.981 (inactive)
same,fold change,[15]; [23],1.12
same,cell count,[15]; [24],6420
same,cell count,[15]; [25],6540
same,remaining NAD,[19],10 nM (inactive)
same,luciferase signal,[16],100 AU (inactive)
same,z-score,[17],-0.62 (inactive)
O=C(O)c1nn(Cc2ccc(Cl)cc2Cl)c2ccccc12,period change,[2],-0.065 h (inactive)
same,fluorescence ratio (interference),[3],1 (inactive)
same,nuclear beta-catenin stimulation,[4]; at 10 µM,1.4% (inactive)
same,nuclear beta-catenin stimulation,"[4]; stimulation, at 2 µM",4.8%
same,insulin secretion stimulation,[5],4.2% (inactive)
same,viability decrease,[6],31.1% (inactive)
same,tube area decrease,[7],-29.5% (inactive)
same,GLP1 secretion stimulation,[8],4.9% (inactive)
same,inhibition of viability,[9],19.6% (inactive)
same,viability decrease (inhibition),[10],24.5% (inactive)
same,viability decrease (inhibition),[11],3.6% (inactive)
same,inhibition,[12],4.63% (inactive)
same,red/green cell ratio (normalised),[13],0.98 (inactive)
same,normalised cell number,[13]; [21],0.85
same,normalised cell number,[13]; [22],0.83
same,fold change,[15]; stronger effect = lower value,1.1 (inactive) and 0.951 (inactive) and 0.966 (inactive)
same,fold change,[15]; [23],0.953 and 0.659 and 0.627
same,cell count,[15]; [24],10200 and 7460 and 7860
same,cell count,[15]; [25],9270 and 7840 and 8130
same,z-score,[18]; [26],-0.0995 (inactive)
same,z-score,[18]; [27],-0.0829
same,remaining NAD,[19],10 nM (inactive)
same,z-score,[17],2.35 (active) and 0.985 (inactive)
